# Cycloheximide cs – counter-screen hit for Shiga toxin inhibitors, cycloheximide | cell reporter, cycloheximide protein synthesis inhibition counterscreen | max response, % | 12% of 300,000 active; in the data active = max response mostly above about 13%, no sharp cut-off; inactive = mostly below about 14%; note: read at 38.3 µM for the half of the compounds with a filed dose; 0% is about no effect
# LmPK inh – blocks Leishmania mexicana pyruvate kinase activity; 0.37% of 290,000 active; AID 1721; Potency, µM (doses to about 57.5 µM), for the others: at the highest dose activity change, negative = inhibition, hits mostly inhibitors; purified LmPK, Kinase-Glo ATP luminescence, 1 h; Q27686; note: potency is the fitted concentration of half-maximal effect; % is set by controls: 0 for no effect and ±100 for the full control effect
# Target sequence (Q27686 whole entry, looked up): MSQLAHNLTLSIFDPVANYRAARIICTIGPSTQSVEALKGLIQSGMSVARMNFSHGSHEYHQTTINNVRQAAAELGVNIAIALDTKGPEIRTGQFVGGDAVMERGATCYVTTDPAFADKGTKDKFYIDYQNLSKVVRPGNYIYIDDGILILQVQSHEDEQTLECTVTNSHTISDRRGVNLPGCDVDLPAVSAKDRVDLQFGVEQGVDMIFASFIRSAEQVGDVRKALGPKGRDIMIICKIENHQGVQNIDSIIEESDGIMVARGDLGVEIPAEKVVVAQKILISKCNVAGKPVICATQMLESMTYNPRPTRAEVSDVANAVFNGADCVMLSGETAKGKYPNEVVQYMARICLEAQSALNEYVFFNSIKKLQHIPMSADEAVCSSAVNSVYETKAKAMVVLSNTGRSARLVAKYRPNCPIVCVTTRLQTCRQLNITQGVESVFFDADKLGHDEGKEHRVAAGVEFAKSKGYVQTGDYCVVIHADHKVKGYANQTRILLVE
#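 Screened at intermediate enzyme activity to detect both inhibitors and activators: LmPK at 0.1 nM, with a 0.5 nM enzyme column as activation reference. PEP 0.5 mM, ADP 0.1 mM; ATP detected by luminescence after 1 h.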
# Shiga inhibitor – inhibitors of Shiga toxin in Vero cells | Vero cells, Shiga toxin protein synthesis inhibition reporter | inhibition, % at 38.7 µM | 9.2% of 290,000 active; in the data active = inhibition mostly above about 28%, no sharp cut-off; inactive = mostly below about 43%; note: 0% is about no effect
# Pf growth 96h – P. falciparum growth inhibition at 96 hour, primary screen for plastid delayed-death inhibitors. P. falciparum luciferase reporter growth, 96 h. Potency, µM (series often up to 28.7 µM), for inactives: at the top dose activity change, negative = inhibition, usual class: inhibitors. 6.9% of 320,000 active. AID 504834; note: potency is the fitted concentration of half-maximal effect; % is set by controls: 0 for no effect and ±100 for the full control effect
#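 Erythrocytes infected with luciferase-expressing P. falciparum were dispensed at 2% hematocrit and 0.05% parasitemia (final), then incubated with compounds 96 hours at 37 C in 5% CO2. Luminescence after detection reagent addition reported growth.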
# Pf growth 48h – inhibits P. falciparum growth in the first generation, 48 h. Potency, µM (titrated, usually from 28.7 µM), inactives show at the top dose activity change, negative = inhibition, most hits filed as inhibitors. 5.9% of 310,000 active. P. falciparum luciferase growth in erythrocytes, 48 h. AID 504832; note: potency is the fitted concentration of half-maximal effect; % is set by controls: 0 for no effect and ±100 for the full control effect
#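 Luciferase-expressing P. falciparum in infected erythrocytes (2% hematocrit, 0.1% parasitemia final) in RPMI 1640/0.5% Albumax were exposed to compound for 48 hours at 37 C, 5% CO2; growth read as luminescence.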
# Numbers without * were called inactive; ? = inconclusive; / = no result shown; [ ] = dose if it differs, or a comment. A selection: hits, their analogues and other compounds. The true share with any hit is near 22%. Unless noted, calls come from the whole dose curve; as a rule, active = well fitted inhibition curve with a large enough effect; inconclusive = small, poorly fitted or top-dose-only effect, or another doubt; inactive = no such curve, though single readings can be large or run the other way.
SMILES,Cycloheximide cs,LmPK inh,Shiga inhibitor,Pf growth 96h,Pf growth 48h
CC(=O)NCc1ccc(C(=O)O)cc1,-4,-1%,2,38%,29%
COc1ccc(S(=O)(=O)N2CCC(C(=O)NCc3cccnc3)CC2)cc1Cl,-1,6%,3,30%,1%
O=C(CN1C(=O)NC2(CCc3ccccc3C2)C1=O)Nc1ccc(F)cc1 (stereo not given),-6,-1%,-5,-21%,-2%
CCOc1ccccc1NC(=O)C(OC(=O)c1ccc(NC(=O)CC#N)cc1)c1ccccc1 (stereo not given),/,/,/,2.3µM*,5.2µM*
N=C1/C(=C\c2ccc(OCc3ccccc3)cc2)C(=O)N=C2SC(N3CCCC3)=NN12,27*,5%,45*,-27%,3%
Cc1ccc(C)c(NS(=O)(=O)c2cc(C(=O)NCc3ccccn3)ccc2C)c1,5,5%,-4,?,-22%
COc1ccc(CNS(=O)(=O)NCc2ccc(C)cc2)cc1,6,0%,3,17%,-25%
CCOC(=O)CSC1=NC(=O)/C(=C\c2ccc(OC(C)=O)cc2)S1,28*,?,120*,189%,59%
CC1=NN(c2ccccc2)C(=O)/C1=C/c1ccc(Cl)cc1,7,-9%,6,?,-8%
COc1ccc(C2=Nc3ccc(C)cc3C(c3ccccc3)N2CC(=O)NN)cc1 (stereo not given),11,0%,-1,1.9µM*,-11%
CC(C(=O)NC(C)(C)C)N(C(=O)CS(=O)CC(=O)Nc1ccc(F)cc1)C1CCCC1 (stereo not given),-8,0%,-2,34%,0%
CC(=O)N1N=C(c2cccc(Cl)c2)OC1c1cccc([N+](=O)[O-])c1 (stereo not given),-3,4%,-8,?,?
Cc1cccc(C(=O)NCCNC(=O)c2ccccn2)c1,0,0%,-5,-16%,1%
CCOCCCNC(=O)c1ccccc1NC(=O)C1=C(C)OCCS1,12,6%,-10,0%,5%
COc1ccc(-c2[nH]ncc2CN(CCO)Cc2cccs2)c(F)c1,1,5%,-15,?,23%
O=C(/C=C/c1ccc([N+](=O)[O-])cc1)NC1CC2CCC1C2 (stereo not given),43*,2%,49*,-11%,-5%
C[C@H](NC(=O)c1ccc(Cl)c(S(=O)(=O)N2CCOCC2)c1)c1nc2ccccc2[nH]1,/,/,/,3.3µM*,?
O=C(NC1CCCN(Cc2ccc(Cl)cc2)C1)c1cccc(F)c1 (stereo not given),-3,-2%,1,-8%,6%
O=C1NCC(COCc2ccccc2)O1 (stereo not given),-1,-1%,-6,5.2µM*,13%
Cc1ccccc1OCCCCCNCCO,1,-8%,-4,/,-7%
CCN(CC(=O)NCc1ccc(Cl)cc1)S(=O)(=O)c1ccc(NC(C)=O)cc1,-2,0%,-5,-7%,-5%
COCC(C)n1c(COc2ccccc2F)nnc1SCC(=O)c1c(N)n(C)c(=O)n(C)c1=O (stereo not given),-3,-4%,6,?,10µM*
N#Cc1ccccc1S(=O)(=O)N1CCC(C(=O)NCc2ccccc2CN2CCCC2)CC1,/,/,/,6.6µM*,?
CCOC(=O)C1CCN(C2CCN(C(=O)c3oc4c(C)c(C)ccc4c3C)CC2)CC1,19*,-8%,82*,-15%,13µM*
COCc1c(C(=O)N/N=C/c2ccc(C)o2)nnn1-c1nonc1N,-4,12%,20,9%,0%
SMILES,Cycloheximide cs,LmPK inh,Shiga inhibitor,Pf growth 96h,Pf growth 48h
Cc1nnc(N2C(=O)C(O)=C(C(=O)c3ccco3)C2c2ccc(C(C)C)cc2)s1 (stereo not given),40*,0%,64*,?,27%
COc1ccc(C(=O)COC(=O)c2cc([N+](=O)[O-])ccc2N2CCOCC2)c(OC)c1,/,/,/,2%,-8%
C=CCCC(=O)Nc1nc(C)c(-c2csc(Nc3cc(OC)ccc3OC)n2)s1,15,0%,27,13µM*,?
COc1ccc(N2CCN(C(c3cccs3)C(C)NS(=O)(=O)c3ccccc3)CC2)cc1 (stereo not given),3,7%,-6,?,13µM*
CCn1cc(C(=O)O)c(=O)c2cc(F)c(N3CCN(C(=S)NC(=O)c4c(OC)cccc4OC)CC3)cc21,-3,3%,-17,-2%,?
Cc1cc(C)cc(NC(=O)CN2CCN(CCN=CC3=C(O)CC(c4ccc(Cl)cc4)CC3=O)CC2)c1 (stereo not given),-4,3%,16,23%,7%
N/C(=N\N=C\c1ccc(O)c(O)c1)c1nonc1N,43*,?,67*,122%,133%
Cc1ccc(Nc2ccc(S(=O)(=O)N3CCOCC3)cc2[N+](=O)[O-])cc1C,-2,4%,-7,?,-16%
O=C(Nc1ccc(Cl)cc1)NC1CCCCC1Cc1ccco1 (stereo not given),3,3%,-7,?,?
